Experimental data from publication PMC4336329 (PLoS ONE, 2015).
The campaign covered roughly 310,000 compounds. About 14,000 (4.5%) showed an effect of 50% or more. The effect is printed as a negative number. The sample holds strong results, similar compounds and a random draw of the others, so the mix is not that of the screen.

What follows are compounds tested against human ether-à-go-go-related gene (hERG) potassium channel (human, UniProt Q12809) (assay: primary screen, population patch clamp on CHO cells stably expressing hERG; higher = less effect of the substance).
human ether-à-go-go-related gene (hERG) potassium channel, sequence (Q12809 whole entry, looked up): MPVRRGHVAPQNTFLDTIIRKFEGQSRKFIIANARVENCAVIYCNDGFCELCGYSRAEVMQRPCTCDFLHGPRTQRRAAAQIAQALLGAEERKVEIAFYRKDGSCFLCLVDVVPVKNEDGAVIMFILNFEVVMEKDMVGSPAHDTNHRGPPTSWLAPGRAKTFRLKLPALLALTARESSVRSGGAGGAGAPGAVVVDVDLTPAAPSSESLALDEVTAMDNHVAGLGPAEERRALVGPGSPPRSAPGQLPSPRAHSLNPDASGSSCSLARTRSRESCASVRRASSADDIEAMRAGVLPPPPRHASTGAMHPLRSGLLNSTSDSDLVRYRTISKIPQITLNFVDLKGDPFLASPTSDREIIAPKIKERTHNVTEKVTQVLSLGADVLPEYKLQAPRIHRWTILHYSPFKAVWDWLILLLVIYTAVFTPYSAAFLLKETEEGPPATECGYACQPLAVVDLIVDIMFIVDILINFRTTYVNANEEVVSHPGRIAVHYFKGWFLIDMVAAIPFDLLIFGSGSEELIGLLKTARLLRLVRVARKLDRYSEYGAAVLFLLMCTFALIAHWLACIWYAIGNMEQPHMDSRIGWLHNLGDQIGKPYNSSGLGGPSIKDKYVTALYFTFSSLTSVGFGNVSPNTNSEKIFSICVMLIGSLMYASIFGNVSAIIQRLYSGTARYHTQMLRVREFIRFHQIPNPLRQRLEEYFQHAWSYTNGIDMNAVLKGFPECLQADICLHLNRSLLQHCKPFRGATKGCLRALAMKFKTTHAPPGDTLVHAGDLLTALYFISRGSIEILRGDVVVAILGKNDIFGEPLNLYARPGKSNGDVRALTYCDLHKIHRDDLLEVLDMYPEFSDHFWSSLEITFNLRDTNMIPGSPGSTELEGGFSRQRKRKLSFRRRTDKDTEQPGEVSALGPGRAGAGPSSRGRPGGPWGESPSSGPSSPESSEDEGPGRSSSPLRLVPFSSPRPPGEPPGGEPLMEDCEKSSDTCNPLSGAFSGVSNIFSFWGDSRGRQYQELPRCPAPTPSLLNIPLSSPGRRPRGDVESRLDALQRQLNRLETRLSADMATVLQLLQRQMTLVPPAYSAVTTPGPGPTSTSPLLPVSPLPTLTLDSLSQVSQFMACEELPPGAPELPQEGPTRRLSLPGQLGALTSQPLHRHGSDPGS
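Note: peak tail current of the secondary pulse compared with the same well before compound.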

First: Cc1cc(C)cc(NC(=O)CCC(=O)Nc2cc(C)on2)c1
Second: Cc1cc(C)c(C(CC(=O)c2cccs2)C(C#N)C#N)c(C)c1 (stereo not drawn)
The “hERG current change (%, negative = inhibition) at 10uM” value of the first is higher: 8.01% for the first, -23.9% for the second.

Going from `O=c1c2ccccc2n2c(-c3cccc(Cl)c3)nnc2n1Cc1ccccc1` to `CC(C)(C)NC(=O)Cn1c(=O)c(=O)n(Cc2ccccc2)c2ccc(Cl)cc21`, the “hERG current change (%, negative = inhibition) at 10uM” value rises from -11.8% to -0.233%.

Compared with `COc1ccccc1NC(=O)c1cc(=O)[nH]c2ccccc12`, `COc1ccccc1-c1nnc(SC(C(=O)c2c[nH]c3ccccc23)c2ccccc2)n1C` (stereo not drawn) is lower in “hERG current change (%, negative = inhibition) at 10uM” value: 33.4% for the first, 20.8% for the second.

First: COc1ccc(CN2C(=O)CN=C2Nc2cc(C)ccc2C)cc1.Cl
Second: COc1ccc(COC(=O)c2c(C)nn(-c3ccccc3)c2Cl)cc1
The “hERG current change (%, negative = inhibition) at 10uM” value of the first is lower: 1.79% for the first, 4.32% for the second.

First: O=C(CN(Cc1ccc(Cl)cc1)C(=O)CN1C(=O)COc2ccccc21)NC1CCCC1
Second: CC1CCCCN1CCNC(=O)c1ccc2c(=O)n(Cc3ccc(Cl)cc3)c(=S)[nH]c2c1 (stereo not drawn)
The “hERG current change (%, negative = inhibition) at 10uM” value of the first is higher: 15% for the first, -50.9% for the second.

First: CCOC(=O)c1ccc2nc(NC(NC(C)=O)(C(=O)OC)C(F)(F)F)sc2c1 (stereo not drawn)
Second: CCOC(=O)N1CCN(Cc2nc(Cc3cccc(C(F)(F)F)c3)no2)CC1
The “hERG current change (%, negative = inhibition) at 10uM” value of the first is higher: 13.6% for the first, -15% for the second.

Compared with `CN(C(=O)CSc1nnc(Cc2ccccc2F)n1N)C1CCS(=O)(=O)C1` (stereo not drawn), `CCN(CCn1cccn1)C(=O)CCc1nnc(CCc2ccccc2OC)o1` is lower in “hERG current change (%, negative = inhibition) at 10uM” value: 9.76% for the first, 5.73% for the second.

Going from `OCC1CCCN(C2CCN(Cc3nc(Cc4cccc(C(F)(F)F)c4)no3)CC2)C1` (stereo not drawn) to `FC(F)(F)c1cccc(Cc2noc(CN3CCC(N4CCCCC4)CC3)n2)c1`, the “hERG current change (%, negative = inhibition) at 10uM” value falls from -74.1% to -74.7%.

Going from `FC(F)(F)c1cccc(Cc2noc(CN3CCCC(CN4CCCC4)C3)n2)c1` (stereo not drawn) to `FC(F)(F)c1cccc(Cc2noc(CN3CCCC3)n2)c1`, the “hERG current change (%, negative = inhibition) at 10uM” value rises from -45.5% to 15.6%.

First: FC(F)(F)c1cccc(Cc2noc(CN3CCSCC3)n2)c1
Second: NC(=O)[C@@H]1CCCN1Cc1nc(Cc2cccc(C(F)(F)F)c2)no1
The “hERG current change (%, negative = inhibition) at 10uM” value of the first is lower: 0.814% for the first, 8.45% for the second.

Compared with `Fc1cccc(Cc2noc(CN3CCC(c4ccncc4)CC3)n2)c1`, `FC(F)(F)c1cccc(Cc2noc(CN3CCC(c4ccncc4)CC3)n2)c1` is lower in “hERG current change (%, negative = inhibition) at 10uM” value: -21.4% for the first, -66.2% for the second.

Going from `Fc1ccc(N2CCN(c3cnc4ccccc4n3)CC2)cc1` to `CCN(Cc1ccccc1)C(=O)c1cccc(S(=O)(=O)N2CCN(c3ccc(F)cc3)CC2)c1`, the “hERG current change (%, negative = inhibition) at 10uM” value falls from 6.24% to -47.2%.

First: Cc1cc(C(F)(F)F)nn1Cc1n[nH]c(=S)n1-c1ccc(Cl)cc1
Second: CN(C)CCNC(=O)c1ccc2c(=O)n(Cc3ccc(Cl)cc3)c(=S)[nH]c2c1
The “hERG current change (%, negative = inhibition) at 10uM” value of the first is higher: 20.3% for the first, -27.8% for the second.

First: O=[N+]([O-])c1ccc(-c2c(O)c3ccccc3c3nc4ccccc4nc23)cc1
Second: O=C(CCc1nc2ccccc2n1-c1ccccc1)NCCO
The “hERG current change (%, negative = inhibition) at 10uM” value of the first is higher: 18% for the first, 6.97% for the second.

First: Cc1sc(NC(=O)c2ccco2)c(C(c2cccnc2)N2CCCC2)c1C (stereo not drawn)
Second: Cc1sc(NC(=O)c2ccco2)c(C(c2cccnc2)N2CCN(C)CC2)c1C (stereo not drawn)
The “hERG current change (%, negative = inhibition) at 10uM” value of the first is higher: -8.45% for the first, -32.7% for the second.

First: Cc1sc(NC(=O)c2ccco2)c(C(c2cccnc2)N2CCN(c3ccc(F)cc3)CC2)c1C (stereo not drawn)
Second: CCN1CCN(C(c2cccnc2)c2c(NC(=O)c3ccco3)sc(C)c2C)CC1 (stereo not drawn)
The “hERG current change (%, negative = inhibition) at 10uM” value of the first is higher: 1.92% for the first, -58.4% for the second.

Compared with `Cc1sc(NC(=O)c2ccco2)c(C(c2ccc(F)cc2)N2CCN(C)CC2)c1C` (stereo not drawn), `Cc1sc(NC(=O)c2ccco2)c(C(c2cccnc2)N2CCN(CCO)CC2)c1C` (stereo not drawn) is higher in “hERG current change (%, negative = inhibition) at 10uM” value: -68.1% for the first, -20.9% for the second.

First: CC1(C)CC(=O)C2=C(C1)N(Cc1ccc(F)cc1)C(=O)C2(NC(=O)c1cccnc1)C(F)(F)F (stereo not drawn)
Second: COc1ccc(CN(C)C(=O)COC(=O)c2c(C)nn(-c3ccc(F)cc3)c2Cl)cc1
The “hERG current change (%, negative = inhibition) at 10uM” value of the first is higher: -5.55% for the first, -71.1% for the second.

First: CCCCN(CCCC)CC(O)CN(c1cc([N+](=O)[O-])ccc1OC)S(=O)(=O)c1ccccc1 (stereo not drawn)
Second: CCCN(CCC)CC(O)CN(c1cc([N+](=O)[O-])ccc1OC)S(=O)(=O)c1ccccc1.Cl (stereo not drawn)
The “hERG current change (%, negative = inhibition) at 10uM” value of the first is lower: -67% for the first, -60.4% for the second.

Going from `COc1ccc([N+](=O)[O-])cc1N(CC(O)CN(CC(C)C)CC(C)C)S(=O)(=O)c1ccccc1` (stereo not drawn) to `COc1ccc([N+](=O)[O-])cc1N(CC(O)CN(CC(C)C)CC(C)C)S(=O)(=O)c1ccc(C)cc1.Cl` (stereo not drawn), the “hERG current change (%, negative = inhibition) at 10uM” value falls from -1.91% to -13.7%.

Compared with `C=CCN(CC=C)CC(O)CN(c1cc([N+](=O)[O-])ccc1OC)S(=O)(=O)c1ccccc1` (stereo not drawn), `COc1ccc([N+](=O)[O-])cc1N(CC(O)CN(C)C)S(=O)(=O)c1ccccc1` (stereo not drawn) is higher in “hERG current change (%, negative = inhibition) at 10uM” value: -10.7% for the first, 5.54% for the second.

First: CC(C)CNC(=O)/C=C/C=C/CCCC/C=C/c1ccc2c(c1)OCO2
Second: CCCN(CCC)C(=O)c1oc2ccccc2c1NC(=O)Cc1cccc(OC)c1
The “hERG current change (%, negative = inhibition) at 10uM” value of the first is higher: 20.7% for the first, 4.67% for the second.

First: CC(=O)c1c(C)[nH]c(C(=O)OCc2nc3ccsc3c(=O)[nH]2)c1C
Second: COc1ccc(CN(C)C(=O)COC(=O)c2c(-c3ccccc3Cl)noc2C)cc1
The “hERG current change (%, negative = inhibition) at 10uM” value of the first is higher: -13.6% for the first, -15.1% for the second.

Compared with `O=C(CC1SC(N2CCCCC2)=NC1=O)Nc1ccc(C(=O)O)cc1` (stereo not drawn), `CN1CCc2c(OCC(=O)NC3CCCCC3)cccc2C1=O` is lower in “hERG current change (%, negative = inhibition) at 10uM” value: 22.1% for the first, 13.6% for the second.

First: CC1CCCCN1CCNC(=O)c1ccc2c(=O)n(CCc3ccccc3)c(=O)[nH]c2c1 (stereo not drawn)
Second: CC1CCN(CCNC(=O)c2ccc3c(=O)n(Cc4ccc(Cl)cc4)c(=S)[nH]c3c2)CC1
The “hERG current change (%, negative = inhibition) at 10uM” value of the first is lower: -38.7% for the first, -15.8% for the second.

Compared with `CC1CCN(CCCNC(=O)c2ccc3c(=O)n(Cc4ccc(Cl)cc4)c(=S)[nH]c3c2)CC1`, `COC(=O)c1ccc2c(=O)n(Cc3ccc(C(=O)NCCCN4CCC(C)CC4)cc3)c(=S)[nH]c2c1` is higher in “hERG current change (%, negative = inhibition) at 10uM” value: -68.4% for the first, 7.54% for the second.

Compared with `CSc1nc(NCCCO)c2c3c(sc2n1)CN(C)CC3`, `COCCNc1nc(SC)nc2sc3c(c12)CCN(C)C3` is lower in “hERG current change (%, negative = inhibition) at 10uM” value: -47.4% for the first, -71.2% for the second.

Compared with `CSc1nc(NCC(C)O)c2c3c(sc2n1)CN(C)CC3` (stereo not drawn), `CSc1nc(NCC(C)C)c2c3c(sc2n1)CN(C)CC3` is lower in “hERG current change (%, negative = inhibition) at 10uM” value: -42% for the first, -44.2% for the second.

First: COC(CNc1nc(SC)nc2sc3c(c12)CCN(C)C3)OC
Second: CCN(CC)CCNc1nc(SC)nc2sc3c(c12)CCN(C)C3
The “hERG current change (%, negative = inhibition) at 10uM” value of the first is lower: -52.5% for the first, -6.12% for the second.

Compared with `S=c1[nH]c2ccccc2o1`, `Cc1c(C(=O)OCC(=O)NCc2ccco2)oc2ccccc12` is lower in “hERG current change (%, negative = inhibition) at 10uM” value: 18% for the first, 2.46% for the second.

Going from `COc1ccc(OCC(=O)Nc2c(C(=O)N(CCN(C)C)Cc3ccco3)oc3ccccc23)cc1` to `CN(C)CCN(Cc1ccco1)C(=O)c1oc2ccccc2c1NC(=O)COc1ccccc1`, the “hERG current change (%, negative = inhibition) at 10uM” value falls from -77% to -88.7%.

Going from `COc1ccc(OCC(=O)OCC(=O)NCc2ccco2)cc1` to `O=C(COc1ccccc1)Nc1ccccc1C(=O)NCc1ccco1`, the “hERG current change (%, negative = inhibition) at 10uM” value falls from -4.81% to -6.63%.

First: CCCCCCN=C(C)c1ccccc1O
Second: CCC/C(=N\NC(=O)c1cccc(C)c1)c1ccccc1
The “hERG current change (%, negative = inhibition) at 10uM” value of the first is higher: 20.2% for the first, 2.17% for the second.

Compared with `CCN(Cc1ccccc1)C(=O)c1cccc(S(=O)(=O)N2CCN(c3ccccc3)CC2)c1`, `COCCN(Cc1ccccc1)C(=O)c1cccc(S(=O)(=O)N2CCN(c3ccccc3)CC2)c1` is lower in “hERG current change (%, negative = inhibition) at 10uM” value: -15.8% for the first, -52.8% for the second.

Going from `COCCN(Cc1ccccc1)C(=O)c1cccc(S(=O)(=O)N2CCN(c3ccc(F)cc3)CC2)c1` to `CN(Cc1ccc(F)cc1)C(=O)c1cccc(S(=O)(=O)N2CCN(c3ccccc3)CC2)c1`, the “hERG current change (%, negative = inhibition) at 10uM” value rises from -64.6% to -19.9%.

Going from `COCCN(Cc1ccccc1)C(=O)c1cccc(S(=O)(=O)N2CCCc3ccccc32)c1` to `N#Cc1cccnc1N1CCN(C(=O)c2ccc3c(c2)S(=O)(=O)c2ccccc2C3=O)CC1`, the “hERG current change (%, negative = inhibition) at 10uM” value falls from -21.2% to -22.7%.

Compared with `Cn1c2c(c(=O)n(C)c1=O)C(c1ccc(Br)cc1)Nc1ccccc1O2` (stereo not drawn), `Brc1ccc(CSc2nnc(-c3ccccn3)n2Cc2ccco2)cc1` is higher in “hERG current change (%, negative = inhibition) at 10uM” value: -19.4% for the first, -16.8% for the second.

First: Cc1ccc(S(=O)(=O)NCCC2(C(C)C)CCOC(C)(C)C2)cc1 (stereo not drawn)
Second: CCOc1cccc(/C=N/Nc2ccc(S(=O)(=O)N(CC)CC)cn2)c1O
The “hERG current change (%, negative = inhibition) at 10uM” value of the first is lower: -17.9% for the first, 6.79% for the second.

Going from `CC1(C)CC(=O)C(C=NCC(N)=O)=C(O)C1` to `C=CCn1c(O)c(C(C)=NCCCN(C)C)c(=O)[nH]c1=O`, the “hERG current change (%, negative = inhibition) at 10uM” value rises from -19.5% to 5.49%.

First: N#Cc1cccnc1N1CCN(C(=O)c2cccc3c2C(=O)c2ccc(Cl)cc2S3(=O)=O)CC1
Second: O=C1c2ccc(Cl)cc2S(=O)(=O)c2cccc(C(=O)N3CCN(c4ccc(Cl)cn4)CC3)c21
The “hERG current change (%, negative = inhibition) at 10uM” value of the first is lower: -56.6% for the first, -39.9% for the second.

In the case of `CCCCCCSc1ccc([C@H]2N[C@@](Cc3ccccc3)(C(=O)OC)[C@H]3C(=O)N(C)C(=O)[C@@H]23)cc1OC.O=C(O)C(F)(F)F`, the “hERG current change (%, negative = inhibition) at 10uM” value is reported as 5.93%.
